PubChem BioAssay AID504546 (Broad Institute, 2011)
Inconclusive results are not listed. Activity calls are given as the source filed them.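 Rule for the calls: active = every repeat run fits a falling-signal curve with half-maximal potency within ten times top tested dose; inconclusive = runs disagree, or flat moderate drop, or poor fit; inactive = every run inactive, including signal moving upward.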

Assay: ADP-Glo luciferase signal interference – biochemical, luminescence, cherry-picked samples, set 2, artefact control for CDK5 inhibitor project, dose response (AID 504546);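 note: 0% = DMSO wells and -100% = wells lacking ADP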
Conditions: ADP-Glo detection reagent counter screen, 5 uM ADP; series mostly up to 30 µM; activity change, negative = inhibition: at the top concentration

SMILES	activity change, negative = inhibition
COc1cc2c(ccc3cc(OC)c(OC)c(O)c32)cc1O	-0.298% (inactive)
COc1cc(/C=N/Nc2ccc(C(F)(F)F)cn2)ccc1O	-6.89% (inactive)
O=C(Cc1ccc(O)cc1)NCCNC(=S)NCc1ccccc1	19.9% (inactive)
Nc1nc(Nc2cccc(F)c2)nc(NCCO)c1[N+](=O)[O-]	6.61% (inactive)
CC(C)(C)N=Cc1c(O)ccc2oc3c(c12)CCCC3	2.31% (inactive)
COc1ccc(C(=O)c2sc(Nc3ccccc3)nc2N)cc1	14.6% (inactive)
Oc1ccc(-c2nc(-c3ccc(O)c(O)c3)cs2)cc1	8.38% (inactive)
C=CCNC(=O)c1n[nH]c2c1CC(C(C)(C)CC)CC2 (stereo unspecified)	10.3% (inactive)
COc1ccc(C(=O)c2sc(Nc3ccccc3F)nc2N)cc1	-6.41% (inactive)
COc1ccc2nc(C)cc(Nc3ccc(C)cc3)c2c1	13.1% (inactive)
CCc1c(Nc2ccccc2Cl)nc(N)[nH]c1=O	-6.75% (inactive)
Nc1ncnc2c1ncn2C1OC(CO)C(O)C1O (stereo unspecified)	12.3% (inactive)
COc1ccc(C(=O)N2CCN(c3ccccn3)CC2)cc1	10.2% (inactive)
NC1=NC(=O)/C(=C/c2ccc(-c3ccc(S(N)(=O)=O)cc3)o2)S1	13.8% (inactive)
CC(C)=CCNc1ncnc2c1c(C#N)cn2C1OC(CO)C(O)C1O (stereo unspecified)	-6.7% (inactive)
Cc1ccc2[nH]c(C(F)(F)F)cc(=O)c2c1	14.9% (inactive)
S=C(c1ccc(OCc2ccccc2)cc1)N1CCCC1	1.64% (inactive)
CCc1cc(C(=O)c2ccc(OC)cc2)c(N)s1	15.9% (inactive)

SMILES	activity change, negative = inhibition
O=C(O)c1ccc(/C=N\Nc2ccccn2)cc1	-6.4% (inactive)
CCC(C)(C)C1CCc2[nH]nc(C(=O)NCCN3CCOCC3)c2C1 (stereo unspecified)	-8.52% (inactive)
Cc1ccc(Nc2nc(NCCO)nc3c2cnn3C)cc1Cl	-8.75% (inactive)
Cc1cccc(Nc2nc(N)c([N+](=O)[O-])c(NCCO)n2)c1	-6.98% (inactive)
O=C(O)c1ccc(/C=N/Nc2ccc(C(F)(F)F)cn2)cc1	-6.31% (inactive)
O=C1Nc2cc(C(=O)N3CCC(N4CCCCC4)CC3)ccc2S/C1=C\c1ccccc1	-9.15% (inactive)
COc1ccc(S(=O)(=O)Nc2c(C(=O)O)[nH]c3ccc(OC)cc23)c(OC)c1	14.8% (inactive)
O=C1NC(=O)C(c2ccccc2[N+](=O)[O-])=C1Nc1ccc(O)c(Cl)c1	-4.98% (inactive)
O=C(c1ccc2c(c1)OCCO2)N1CCN(c2ccccn2)CC1	14.4% (inactive)
CC(C)n1cnc2c(N(C)c3cccc(Cl)c3)nc(N(CCO)CCO)nc21	12.7% (inactive)
O=C(O)c1ccc(/C=N/Nc2ncc(C(F)(F)F)cc2Cl)cc1	-7.53% (inactive)
O=[N+]([O-])c1ccc2c(c1)/C(=N\O)c1ccccc1-2	-10.3% (inactive)
Nc1nc(Nc2ccccc2)sc1C(=O)c1ccccc1	17.3% (inactive)
COc1cccc(C(=O)c2sc(NC(C)C)nc2N)c1	6.22% (inactive)
Nc1nc(Nc2ccccc2)nc(NCCO)c1[N+](=O)[O-]	16.5% (inactive)
COc1ccc2nc(C(F)(F)C(F)(F)F)c(C#N)c(N)c2c1	4.41% (inactive)
CCCc1cc(-c2[nH]ncc2-c2ccc(C(=O)OCC)o2)c(O)cc1O	3.88% (inactive)
O=C(O)c1ccc(N/N=C/c2ccc(C(F)(F)F)cc2)cc1	-9.49% (inactive)
